Compounds with a hit are over-represented: about 6.8% of the library has one in this group of screens.
C diff growth: blocks growth of Clostridium difficile; growth activity, negative = inhibition, % at 16 µg/mL (by protocol); Clostridium difficile clinical isolate growth, OD600, 24 h; hits give low values; AID 1259249; actives 0.25% (n = 86,000);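 active = mean growth activity at or below -80% and every replicate also at or below -80%; inconclusive = mean at or below -80% but some replicate above -80%; inactive = mean growth activity above -80%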
Pf Dd2 growth: inhibitors of Plasmodium falciparum Dd2 growth. P. falciparum Dd2 growth, SYBR Green, 72 h; hits give low values. activity change, % at 10 µM. actives 2.3% (n = 94,000); in the data active = activity change below about -80%; inconclusive = no clear call, values can overlap the other calls
T cruzi growth-1: T. cruzi proliferation inhibition. actives 5.9% (n = 77,000). T. cruzi beta-gal in NIH3T3, GalScreen luminescence, 90 h. AID 624255. inhibition, % at 8.34 µM;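 active = mean inhibition above about 93%, with at least 55% of replicates each passing it, limit read from the data, passing the limit was not always enough; inconclusive = only one of those two conditions holds; inactive = neither condition holds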
T cruzi growth-2: blocks T. cruzi growth in NIH3T3 host cells | inhibition, % at 8.35 µM | T. cruzi beta-gal in NIH3T3, GalScreen luminescence, 90 h | actives 72% (n = 5,600) | shares compounds with T cruzi growth-1;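 active = mean replicate inhibition above about 95% and at least 55% of replicates individually reaching it, limit read from the data; inconclusive = only one of the two criteria is met; inactive = neither criterion is met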
T cruzi growth-3: blocks T. cruzi growth in NIH3T3 host cells. shares compounds with T cruzi growth-1. T. cruzi beta-gal in NIH3T3, GalScreen luminescence, 90 h. inhibition, % at 2.09 µM. actives 21% (n = 5,600). AID 651740;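 active = mean inhibition above about 95%, with at least 55% of replicates also reaching it, limit read from the data; inconclusive = meets just one of the two conditions; inactive = meets neither condition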
NIH3T3 tox: cytotoxicity in mouse NIH/3T3 fibroblasts. shares compounds with T cruzi growth-1. actives 14% (n = 5,600). cytotoxicity (signal decrease), % at 8.35 µM. NIH/3T3 viability, CellTiter-Glo ATP luminescence, 90 h. AID 651742;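 active = mean signal decrease across replicates above about 35% based on untreated-well scatter, with enough replicates individually passing, limit read from the data; inconclusive = no rule stated though some were filed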
3T3 cytotox 2: kills mouse NIH/3T3 fibroblasts | NIH/3T3 viability, CellTiter-Glo ATP luminescence, 90 h | inhibition, % at 24.9 µM | shares compounds with T cruzi growth-1 | actives 56% (n = 5,600);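 active = mean loss of cell viability signal at or above a set limit, and enough replicates individually reaching it; inconclusive = meets only the mean limit or only the replicate share; inactive = meets neither condition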
Hits are given with their value; - = inactive; ? = inconclusive; . = no result shown.

SMILES | C diff growth | Pf Dd2 growth | T cruzi growth-1 | T cruzi growth-2 | T cruzi growth-3 | NIH3T3 tox | 3T3 cytotox 2
C[C@@H]1CN([C@H](C)CO)C(=O)c2cc(N(C)C)ccc2O[C@@H](C)CCCCO[C@@H]1CN(C)Cc1ccc(C(=O)O)cc1 | - | - | - | . | . | . | .
O=C(C[C@@H]1CC[C@H](NS(=O)(=O)c2ccc(F)cc2)[C@@H](CO)O1)NC1CCCCC1 | - | - | . | . | . | . | .
Cc1noc(C)c1NC(=O)N(C)C[C@@H]1Oc2ccc(NS(=O)(=O)c3ccccc3)cc2CC(=O)N([C@@H](C)CO)C[C@H]1C | - | - | - | . | . | . | .
COc1cccc(NC(=O)N(C)C[C@@H]2Oc3ncc(C#Cc4ccccc4)cc3C(=O)N([C@@H](C)CO)C[C@@H]2C)c1 | - | - | ? | 100 | - | - | -
CCCNC(=O)N1[C@H](CO)[C@@H](c2ccccc2)[C@@H]1CNC(=O)c1cccc(F)c1 | - | - | - | . | . | . | .
C[C@@H]1CN([C@@H](C)CO)C(=O)c2cccc(NC(=O)Nc3cccc4ccccc34)c2O[C@H]1CN(C)C(=O)Nc1ccccc1 | - | - | - | . | . | . | .
COc1ccccc1C#Cc1ccc([C@@H]2[C@H](CO)N3CCCCN(C(=O)C4CCC4)C[C@@H]23)cc1 | - | - | - | . | . | . | .
COc1ccc(S(=O)(=O)Nc2ccc3c(c2)C(=O)N([C@H](C)CO)C[C@H](C)[C@@H](CN(C)C(=O)NC2CCCCC2)OCCCC[C@H](C)O3)cc1 | - | - | - | . | . | . | .
C[C@H](CO)N1C[C@H](C)[C@@H](CN(C)C(=O)c2ccc(F)cc2)Oc2ncc(Br)cc2C1=O | - | - | . | . | . | . | .
COc1ccc(S(=O)(=O)N(C)C[C@H]2Oc3ccc(NC(=O)Cn4cnnn4)cc3C(=O)N([C@H](C)CO)C[C@@H]2C)cc1 | - | - | - | . | . | . | .
C[C@@H]1CN([C@@H](C)CO)S(=O)(=O)c2ccc(C3=CCCC3)cc2O[C@@H]1CN(C)C(=O)c1ccccc1 | - | - | 100 | 114 | - | - | -
CO[C@@H]1CN(C)C(=O)c2ccc(NS(C)(=O)=O)cc2OC[C@H](C)N(Cc2nccs2)C[C@@H]1C | . | - | - | . | . | . | .
CN(C)CC(=O)N[C@H]1C[C@@H]2O[C@H](CO)CC[C@@H]2O[C@@H]1CCc1ccc(-c2ccc(F)cc2)cc1 | - | - | . | . | . | . | .
COc1ccccc1NC(=O)N1C[C@@H]2N[C@H](C1)C2c1ccc(-c2ccccc2)cc1 (some centres undefined) | - | - | . | . | . | . | .
COc1ccc(-c2ccc([C@@H]3[C@H]4CN(C(=O)NC(C)C)CCCCN4[C@H]3CO)cc2)cc1 | - | - | - | . | . | . | .
CCCNC(=O)N1CC(=O)N2[C@H](C1)[C@@H](c1ccc(C#CCC3CCCC3)cc1)[C@@H]2CO | - | - | . | . | . | . | .
Cc1noc(C)c1S(=O)(=O)Nc1ccc2c(c1)C(=O)N([C@@H](C)CO)C[C@H](C)[C@@H](CN(C)C(=O)Nc1ccc(C(F)(F)F)cc1)OCCCC[C@H](C)O2 | - | - | 125 | 95 | 111 | - | 63
COCCNC(=O)C[C@H]1C[C@H]2c3cc(NC(=O)C4CCC4)ccc3O[C@H]2[C@@H](CO)O1 | - | - | . | . | . | . | .
C[C@H](CO)N1C[C@H](C)[C@@H](CN(C)Cc2cccnc2)Oc2ncc(C3=CCCC3)cc2C1=O | - | - | . | . | . | . | .
CC(C)C#Cc1ccc([C@@H]2[C@@H](CO)N3CCCCN(C(=O)c4ccc(F)cc4)C[C@@H]23)cc1 | - | - | - | . | . | . | .
C[C@H](CO)N1C[C@H](C)[C@@H](CN(C)Cc2cccnc2)Oc2cc(C#CCN(C)C)ccc2S1(=O)=O | - | - | 104 | 103 | 104 | - | -
Cc1cccc(-c2ccc([C@H]3[C@H](CO)N4CCCCN(C(=O)c5ccc6c(c5)OCO6)C[C@@H]34)cc2)c1 | - | - | 114 | 103 | - | - | 103
C[C@H]1CN([C@@H](C)CO)C(=O)c2cc(C#CCC3CCCC3)cnc2O[C@@H]1CN(C)Cc1ccccn1 | - | - | 104 | 101 | - | - | 107
O=C(C[C@H]1C=C[C@@H](NC(=O)Nc2ccccc2F)[C@H](CO)O1)NCc1ccc(Cl)cc1 | - | - | - | . | . | . | .
COc1ccccc1S(=O)(=O)N(C)C[C@@H]1Oc2cc(/C=C/c3ccccc3)ccc2S(=O)(=O)N([C@H](C)CO)C[C@H]1C | - | ? | 123.8 | 104.8 | 103.4 | 63.2 | 70.8
SMILES | C diff growth | Pf Dd2 growth | T cruzi growth-1 | T cruzi growth-2 | T cruzi growth-3 | NIH3T3 tox | 3T3 cytotox 2
CC(C)CC#Cc1ccc2c(c1)O[C@@H](CN(C)C(=O)C1CCC1)[C@H](C)CN([C@H](C)CO)S2(=O)=O | - | - | ? | 102 | - | - | 101
N#C[C@H]1[C@@H](c2ccc(C3=CCCCC3)cc2)[C@H](CO)N1C(=O)c1ccccn1 | - | - | - | . | . | . | .
C[C@@H]1CN([C@H](C)CO)C(=O)c2cccc(NC(=O)Nc3ccc(F)cc3)c2O[C@H]1CN(C)Cc1ccc(-c2ccccc2)cc1 | - | - | - | . | . | . | .
C(=C\c1ccc(C2[C@H]3CNC[C@@H]2N3Cc2nccs2)cc1)/c1ccccc1 (some centres undefined) | - | - | . | . | . | . | .
CN1C(=O)c2cc(NC(=O)C3CC3)ccc2OC[C@@H]2O[C@H](CC(=O)NCCN3CCCC3)CC[C@@H]21 | - | - | ? | - | - | - | -
COCC#Cc1ccc([C@H]2[C@@H](CO)N3CCCCN(Cc4ccncc4)C[C@H]23)cc1 | - | - | 108.5 | 105.6 | - | - | -
CC(C)C#Cc1ccc([C@H]2[C@H]3CN(S(=O)(=O)Cc4ccccc4)CCCCN3[C@H]2CO)cc1 | - | - | 110 | 106 | - | - | -
C[C@@H]1CN([C@H](C)CO)S(=O)(=O)c2ccc(-c3cncnc3)cc2O[C@@H]1CN(C)C(=O)NC1CCCC1 | - | - | - | . | . | . | .
COc1ccc(CN(C)C[C@@H]2OCCCC[C@H](C)Oc3ccc(NS(=O)(=O)c4ccc(OC)cc4)cc3C(=O)N([C@H](C)CO)C[C@H]2C)cc1 | - | - | - | . | . | . | .
CC(C)NC(=O)Nc1cccc2c1O[C@H](CN(C)Cc1ccc3c(c1)OCO3)[C@H](C)CN([C@@H](C)CO)C2=O | - | - | . | . | . | . | .
CN1c2ccc(-c3cccc(C#N)c3)cc2[C@H]2[C@H](CCN2C(=O)Nc2cc(F)ccc2F)[C@H]1CO | - | - | - | . | . | . | .
O=C(Nc1nccs1)[C@H]1[C@H](CO)[C@H]2Cn3c(ccc(-c4ccccc4)c3=O)[C@H]2N1CC1CCCC1 | - | - | 98.0 | 105.8 | - | - | 64.2
C[C@@H]1CN([C@@H](C)CO)C(=O)c2cc(NC(=O)c3ccccc3)ccc2O[C@@H](C)CCCCO[C@H]1CN(C)Cc1ccncc1 | - | - | 101 | 109 | - | - | -
COc1ccc(NC(=O)Nc2ccc3c(c2)CC(=O)N([C@@H](C)CO)C[C@@H](C)[C@@H](CN(C)C(=O)Nc2ccc(F)cc2)O3)cc1 | - | - | - | . | . | . | .
C[C@@H]1CN([C@@H](C)CO)C(=O)c2cc(NC(=O)CCN3CCOCC3)ccc2O[C@@H]1CN(C)Cc1ccc(C(=O)Nc2ccccc2N)cc1 | - | - | . | . | . | . | .
CCCNC(=O)C[C@@H]1CC[C@@H]2[C@H](COc3ccc(NC(=O)Nc4ccccc4F)cc3C(=O)N2C)O1 | - | - | - | . | . | . | .

Screening data (PubChem)
